CYP2C9 inh – blocks human cytochrome P450 2C9; P11712; CYP2C9 Supersomes, luciferin-H conversion, luminescence; inhibition, % at 5 µM; 96,000 tested, 20% active; AID 777;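 active means blocking of liver enzyme CYP2C9 beyond about 50% at 5 µM, limit read from the data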
PostGolgi yeast – growth inhibition of a yeast mutant, post-Golgi transport screen; inhibition, % at 10 µM; 98,000 tested, 0.9% active; post-Golgi transport phenotypic cell assay; AID 739;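 further: yeast cells grown in 1536-well plates; yeast grown about 18 h at 30C before absorbance read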
CYP2C19 inh – inhibitors of human CYP2C19; P33261; inhibition, % at 5 µM; 96,000 tested, 21% active; CYP2C19 Supersomes, luciferin-H EGE luminescence, 30 min;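 active means CYP2C19 inhibition above a set limit at 5 µM in the primary screen, cut at about 50% in these data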
Target sequence (P33261 whole entry, looked up): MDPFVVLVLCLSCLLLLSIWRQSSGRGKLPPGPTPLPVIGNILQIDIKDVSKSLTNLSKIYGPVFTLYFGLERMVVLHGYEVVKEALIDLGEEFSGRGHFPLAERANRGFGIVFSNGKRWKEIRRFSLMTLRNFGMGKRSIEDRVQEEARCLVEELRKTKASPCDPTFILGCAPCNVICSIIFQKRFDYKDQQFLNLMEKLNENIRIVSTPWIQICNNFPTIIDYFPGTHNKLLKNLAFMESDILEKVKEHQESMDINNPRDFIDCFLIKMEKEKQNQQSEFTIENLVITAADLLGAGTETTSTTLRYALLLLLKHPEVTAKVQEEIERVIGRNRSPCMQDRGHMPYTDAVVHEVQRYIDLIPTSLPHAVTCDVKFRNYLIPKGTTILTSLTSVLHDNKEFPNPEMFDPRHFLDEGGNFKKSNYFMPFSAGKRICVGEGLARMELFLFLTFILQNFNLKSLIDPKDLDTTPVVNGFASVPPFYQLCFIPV
CYP2C9 activ – increases human cytochrome P450 2C9 activity; recombinant CYP2C9, luciferin-H conversion, luminescence; active compounds read high; factor 1 = untreated enzyme, 0 = blocked; activation factor at 5 µM; P11712; 96,000 tested, 1.4% active;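 active means activation factor of 2 or more for CYP2C9 at a 5 µM dose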
CYP2C19 act – cytochrome P450 2C19 (human) activation. P33261. recombinant CYP2C19, luciferin-H EGE luminescence; active compounds read high; 0 = fully inhibited enzyme, 1 = untreated enzyme. activation factor at 5 µM. 96,000 tested, under 10 active;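 active means activation factor of at least 2 at 5 µM in the primary screen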
PostGolgi ctrl – inhibits growth of the yeast control strain. efflux-deficient yeast background strain, growth absorbance A615, 16 h. inhibition, % at 10 µM. 98,000 tested, 5% active
Hits are given with their value; - = inactive; . = no result given. Shown are actives, neighbours in structure and some others; about 32% of the full set was active somewhere. Unless noted, no stated cut-off is given here; in the data, active means inhibition above about 30%; inactive means the rest.

SMILES	CYP2C9 inh	PostGolgi yeast	CYP2C19 inh	CYP2C9 activ	CYP2C19 act	PostGolgi ctrl
CCc1nnc(NC(=O)CSc2nnc(Cc3cccn3C)n2C)s1	-	-	-	-	-	-
O=C(COC(=O)c1ccccc1Nc1cccc(C(F)(F)F)c1)NCc1ccco1	57.6	-	-	-	-	-
CC(C)c1ccc(NC(=S)NCc2cccs2)cc1	-	-	-	-	-	-
O=C(O)c1ccc2c(c1)N(Cc1ccccc1F)C(=O)c1ccccc1S2=O (centres undefined)	-	-	-	-	-	-
Nc1nonc1C(=O)NCCNC(=O)c1cccs1	-	-	-	-	-	-
CO/N=C(/CNC(=O)c1ccc(Cl)cc1Cl)c1ccc(Cl)cc1	-	-	62	-	-	-
Cc1nnc(SCC2CCCO2)n1-c1ccccc1 (centres undefined)	-	-	-	-	-	-
c1ccc(-c2onc3cc4c(cc23)OCCO4)cc1	54	-	50	-	-	-
O=c1c2cc(N3CCOCC3)ccc2[nH]c(=S)n1Cc1ccc(Cl)cc1	58	-	-	-	-	40
CC(=O)[C@@H]1[C@@H]2C(=O)N(Cc3ccccc3)C(=O)[C@@H]2C2c3ccccc3C=CN21 (some centres undefined)	-	-	-	-	-	-
COC(=O)C(C(=O)Nc1ccccc1C)C1CCCC1 (centres undefined)	-	-	63.7	-	-	-
Cn1c(Cn2c(=O)sc3ccccc32)nnc1SCc1ccccc1	.	-	.	.	.	-
CC(C)(C)/C(O)=C(/C#N)c1nc2ccccc2[nH]1	64	-	-	-	-	-
O=C(c1cccnc1)N1C2C=CC(C2)C1(C(F)(F)F)C(F)(F)F (centres undefined)	-	-	-	-	-	-
CCNC(=O)N1c2ccc(OCC)cc2C(C)=CC1(C)C	50.4	-	66.6	-	-	-
COc1ccc(CCNC(=O)C2CCN(S(C)(=O)=O)CC2)cc1	-	-	-	-	-	-
CN(CC(=O)Nc1sccc1C#N)C1CCCCC1	.	-	.	.	.	-
CCCCCCC(=O)NCC(=O)OCC(=O)c1ccccc1	-	-	-	-	-	-
CC(CO)Nc1nc(SCc2ccccc2)nc2sc3c(c12)CCC3 (centres undefined)	56.5	-	-	-	-	49.7
CCC(C)NC(=O)NC(=O)N(C1CCCCC1)S(C)(=O)=O (centres undefined)	-	-	-	-	-	-
COC(=O)CSc1nnc([C@H](CC(C)C)NC(=O)OC(C)(C)C)o1	-	-	66	-	-	-
Cc1nn(Cc2c(Cl)cccc2Cl)c(C)c1NC(=O)c1cc(C(C)C)on1	-	-	-	-	-	-
Cc1noc(COc2ccccc2OCC(N)=O)c1Cl	-	-	-	-	-	-
CCOC(=O)C1=C(C)N=C2c3ccccc3C(=O)C2C1c1ccc(Cl)cc1 (centres undefined)	-	-	-	-	-	-
O=C(NCc1ccco1)c1cc2nc(-c3cccs3)cc(C(F)(F)F)n2n1	56	-	-	-	-	-
SMILES	CYP2C9 inh	PostGolgi yeast	CYP2C19 inh	CYP2C9 activ	CYP2C19 act	PostGolgi ctrl
O=C(COC(=O)CCc1c[nH]c(=O)[nH]1)Nc1cccc(Cl)c1	-	-	-	-	-	-
CCOc1ccc(CN2CCN(C(=O)c3ccccc3)CC2)cc1	-	-	-	-	-	-
COc1ccc(CCNc2oc(COc3ccccc3F)nc2C#N)cc1	97.2	-	94.4	-	-	-
Cc1ccc(C(=O)c2ccc([N+](=O)[O-])cc2)cc1	-	-	-	-	-	-
Cc1[nH]nc2c1C(c1ccc(F)cc1)C(C#N)=C(N)O2 (centres undefined)	-	-	-	-	-	-
CCOc1ccc(Oc2cc(NC(=O)c3ccco3)cc([N+](=O)[O-])c2)cc1	53	-	-	-	-	44
O=C(O)CCn1[nH]c(=O)ccc1=O	.	-	.	.	.	-
O=c1c(C=NCCCn2ccnc2)c(-c2ccccc2)[nH]n1-c1nc2ccccc2s1	98.5	-	91.7	-	-	-
COc1ccc(N(C(=O)Cn2nnc3ccccc32)C(C(=O)NCc2ccco2)c2ccc(C)o2)cc1 (centres undefined)	58	-	68	-	-	-
Cn1c2ccccc2c2cc(C(=O)OCC(=O)N3CC(=O)Nc4ccccc43)sc21	-	-	86	2	-	-
CCc1cc(=O)oc2cc(C)c(CN3CCCC(C)C3)c(O)c12 (centres undefined)	-	33	-	-	-	-
CCCc1cc(C(=O)Nc2cccnc2Cl)no1	-	-	-	-	-	30
COc1ccc(S(=O)(=O)NCCCCNS(=O)(=O)c2ccc(OC)cc2)cc1	-	-	-	-	-	-
Cc1ccc(S(=O)(=O)N(C)c2ccc(C(=O)NCC3CCCO3)cc2)cc1 (centres undefined)	-	-	-	-	-	-
CC1Cc2ccccc2N1C(=O)Cn1c(=O)cc(O)c2ccccc21 (centres undefined)	-	-	-	-	-	-
CCN(CC)S(=O)(=O)c1ccc(C(=O)N2CCN=C2SCc2cccnc2)cc1	-	-	-	-	-	-
O=c1cc(-c2ccccc2)nc2nc(SCc3ccccc3)[nH]n12	90	-	-	-	-	-
CCn1c(SCC(=O)N2CCCC2)nnc1-c1ccc(S(=O)(=O)N2CCCCCC2)cc1	-	-	-	-	-	-
COCCn1c(SCC(=O)c2ccc3c(c2)OCCO3)nnc1-c1ccoc1C	-	-	-	-	-	-
COC(=O)C1CCC(C)(C(=O)Nc2ccccc2)C1(C)C (centres undefined)	64	-	68	-	-	-
CN(C)CCN1C(=O)c2oc3ccccc3c(=O)c2C1c1ccccc1 (centres undefined)	-	.	-	-	-	.
CCN1CCN(C(=O)c2cc(-c3cccnc3)nc3ccc(Br)cc23)CC1	-	-	-	-	-	-
CCCC/C(C)=N\NC(=O)CNS(=O)(=O)c1ccc([N+](=O)[O-])cc1	-	-	-	-	-	-
COc1ccc(CNc2oc(Cc3cccc4ccccc34)nc2C#N)cc1	96	-	79	-	-	35
COC(=O)Cn1c(SCc2ccccc2)nc2ccccc21	-	-	57.7	-	-	-
COc1ccc(C)cc1NC(=O)CN1CCN(S(=O)(=O)c2ccc(Cl)cc2)CC1	65	-	66	-	-	50
O=S(=O)(c1ccc(OCC(O)CN2CCCC2)cc1)N1CCOCC1 (centres undefined)	-	-	-	-	-	-
Cc1cc(C)nc(SCCS(=O)Cc2ccc(Cl)cc2)n1 (centres undefined)	-	-	81	-	-	-
CC1=NN(C(N)=S)C(=O)C1N=Nc1c(C)cc(C)cc1C (centres undefined)	-	-	-	-	-	32
Cc1cc(Cl)cc(Cl)c1OCCOc1cccc2cccnc12	-	-	-	-	-	31.9

Screening data (PubChem BioAssay)
